Hits are enriched below; roughly 5.4% of the tested compounds scored in any of these assays.
ALR H2O2 inh: inhibitors of human ALR sulfhydryl oxidase, primary screen, biochemical, H2O2 detection, HRP-luminol luminescence, single point. FAD-linked sulfhydryl oxidase ALR (Homo sapiens), P55789. purified ALR, DTT oxidation. inhibition, % (concentration not given with the values). 290,000 tested, 3.8% active. AID 485317, 2010;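 active = mean replicate inhibition above about 79%, with every replicate also reaching it, limit read from the data; inconclusive = only one of the two criteria met; inactive = mean below limit and not every replicate reaching it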
rCAG binder: binders of r(CAG) RNA repeats, primary screen, biochemical, fluorescence; r(CAG) RNA repeat, TO-PRO-1 dye displacement fluorescence; inhibition, % at 3 µM; 370,000 tested, 1.3% active;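 active = inhibition above the plate cutoff, the mean of all test compounds on that plate plus 3 SD, cut at about 35% in these data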;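 note: higher means more dye released from RNA so lower well fluorescence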
APOBEC3G inh: APOBEC3G DNA deaminase inhibitors, primary screen, biochemical, fluorescence, single-stranded DNA substrate, uHTS | 330,000 tested, 0.28% active | recombinant A3G, ssDNA deamination FAM/TAMRA fluorescence | inhibition, % at 20 µM;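 active = inhibition of at least 40% at 20 µM, with no more than 30% in the related APOBEC3A deaminase screen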
aDG glyco up: activators of alpha-DG glycosylation, primary screen, uHTS, Pro5-aDG cells, AlphaScreen | AID 624168, 2012 | 360,000 tested, 0.22% active | alpha-DG glycosylation AlphaScreen (IIH6); 0% Pro5, 100% B10-LARGE cell signal | activation, % at 10 µM;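 active = activation of at least 8% versus controls, or a plate z-score of at least 8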;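 note: Pro5 are CHO cells carrying HIG-tagged alpha-DG that lacks glycosylation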
A3A deaminase: APOBEC3A ssDNA deaminase inhibitors, primary screen, selectivity assay for APOBEC3G inhibitor project, biochemical, FAM/TAMRA oligo cleavage fluorescence. DNA dC->dU-editing enzyme APOBEC-3A (Homo sapiens), P31941. recombinant A3A, FAM/TAMRA ssDNA deamination fluorescence. inhibition, % at 20 µM. 330,000 tested, 0.41% active. AID 493011, 2011;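 active = at least 40% inhibition at 20 µM here, with at most 30% in a related deaminase screen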
Target sequence (P31941 whole entry, looked up): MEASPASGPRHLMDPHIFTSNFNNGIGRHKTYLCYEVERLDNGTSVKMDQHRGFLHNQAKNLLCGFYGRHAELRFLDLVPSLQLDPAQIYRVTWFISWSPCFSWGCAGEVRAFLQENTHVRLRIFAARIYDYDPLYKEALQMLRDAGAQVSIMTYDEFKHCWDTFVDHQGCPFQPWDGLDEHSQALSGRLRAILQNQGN
PHOSPHO1 block: PubChem AID 1565; 290,000 tested, 1.1% active; inhibition, % at 13.3 µM; recombinant PHOSPHO1, absorbance phosphatase assay; Phosphoethanolamine/phosphocholine phosphatase (Homo sapiens), Q8TCT1; in the data active = inhibition above about 60%
Target sequence (Q8TCT1 whole entry, looked up): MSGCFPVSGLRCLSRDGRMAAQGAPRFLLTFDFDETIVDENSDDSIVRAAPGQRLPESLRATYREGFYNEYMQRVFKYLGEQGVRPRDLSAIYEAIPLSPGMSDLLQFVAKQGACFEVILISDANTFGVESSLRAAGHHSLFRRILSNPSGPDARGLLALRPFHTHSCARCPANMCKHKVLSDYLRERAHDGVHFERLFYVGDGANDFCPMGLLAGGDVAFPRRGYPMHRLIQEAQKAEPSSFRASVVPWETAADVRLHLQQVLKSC
rCAG binder conf: small molecules binding CAG repeat RNA – biochemical, fluorescence, confirmation; shares compounds with rCAG binder; r(CAG) RNA repeat, TO-PRO-1 dye displacement fluorescence; inhibition, % at 3 µM; 4,300 tested, 70% active;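 active = inhibition above a per-plate cutoff, the mean inhibition of sample wells plus 3 SD, cut at about 35% in these data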;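 note: loss of TO-PRO-1 fluorescence as compound displaces dye from 1x1 AA loop RNA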
dCAG dye counter: displacement of TO-PRO-1 from CAG DNA duplex, counter-screen for rCAG RNA repeat binder project, biochemical, fluorescence, TO-PRO-1 dye, d(CAG) DNA oligo | 4,300 tested, 94% active | AID 652068, 2013 | d(CAG) DNA oligo TO-PRO-1 dye displacement | inhibition, % at 3 µM | shares compounds with rCAG binder;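 active = inhibition above its plate's cutoff, the mean test-well inhibition plus 3 SD, cut at about 4.8% in these data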;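 note: hits displace the dye from DNA and so lower well fluorescence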
dCAG dye DR: inhibitors of DNA CAG/GTC TO-PRO-1 complex, dose response, counter-screen for rCAG RNA repeat binder project, biochemical, fluorescence, TO-PRO-1 dye; shares compounds with rCAG binder; DNA CAG/GTC duplex TO-PRO-1 dye displacement fluorescence; IC50, µM; 250 tested, 20% active; AID 686960, 2013; in the data active = IC50 below about 10 µM
Numbers stand for hits; 0 = inactive; ? = inconclusive; - = not tested or not shown.

SMILES	ALR H2O2 inh	rCAG binder	APOBEC3G inh	aDG glyco up	A3A deaminase	PHOSPHO1 block	rCAG binder conf	dCAG dye counter	others
O=C(O)COc1ccccc1/C=N/NC(=O)c1cc(-c2ccc(Cl)cc2)nc2ccccc12	0	79.1	0	0	0	0	72.4	33.2	dCAG dye DR=0
CCCc1ccc(-c2cc(C(=O)N/N=C/c3ccc([N+](=O)[O-])o3)c3ccccc3n2)cc1	0	45	0	0	0	0	36	19
CC1CCc2c(sc(NC(=O)COC(=O)c3ccc(NC(=O)CC#N)cc3)c2C#N)C1 (configuration not stated)	-	39.4	0	0	0	-	37.0	17.7
Clc1ccc(-c2nc3ncccn3c2Nc2ccc3c(c2)OCCO3)cc1	0	0	0	0	0	0	-	-
O=S(=O)(Nc1ncnc2sc3c(c12)CCC3)c1ccc(Cl)s1	0	57	0	0	0	0	35	11
CCOC(=O)C1=C(C)N=c2s/c(=C3/C(=O)Nc4ccccc43)c(=O)n2C1c1ccc(C)cc1 (configuration not stated)	0	42.6	0	0	0	0	53.4	22.4	dCAG dye DR=0
S=C1NC2=C(CCC/C2=C\c2ccccc2)C(c2ccccc2)N1 (configuration not stated)	0	0	0	0	0	0	-	-
COc1ccc(-n2c(O)c(C=Nc3ccccc3)c3ccccc3c2=O)cc1OC	-	0	0	0	0	0	-	-
O=C(NCc1cccc(Cl)c1)c1cccc2c(-c3cccnc3)coc12	-	0	-	0	-	-	-	-
CC(c1ccccc1)N1C(=O)c2ccc(C(=O)Nc3ccccc3C(=O)O)cc2C1=O (configuration not stated)	97.6	80.9	0	0	0	0	86.9	70.3
COc1ccc(-n2c(SCC(=O)Nc3ccc(S(=O)(=O)Nc4nccs4)cc3)nnc2-c2ccccc2)cc1	-	78.2	-	-	-	-	72.0	36.6
O=C(O)c1cccc(Nc2c3ccccc3nc3ccccc23)c1	0	0	0	0	0	0	-	-
CN1CCN(C(=O)c2ccccc2Nc2ccc(SC(F)F)cc2)CC1	?	0	0	0	0	0	-	-
Cc1ccc(S(=O)(=O)Nc2ccc(Br)cc2/C=N/n2cnnc2)cc1	0	45	0	0	0	0	39	13
O=C(N[C@H](C(=O)N1CCC[C@H]1C(=O)NC1CCCC1)C1CCCCC1)c1ccccc1	-	0	-	-	-	-	-	-
CC(C)(C)c1ccc(CC(=O)N2CCC2(C)C(=O)NS(=O)(=O)c2cccc(F)c2)cc1 (configuration not stated)	-	39	-	0	-	-	0	5.4
O=C(CSc1nnc(COc2ccccc2)n1-c1ccccc1)Nc1ccc(S(=O)(=O)Nc2nccs2)cc1	-	74.6	-	-	-	-	65.2	27.7
COc1ccc(OC)c(/C=N/NC(=O)c2cc(-c3ccc(C)o3)nc3ccccc23)c1	-	45.0	0	0	0	0	0	12.8
COc1ccc(OC)c(NC(=O)C(CC(=O)O)Cc2ccc(Cl)cc2)c1 (configuration not stated)	0	0	0	0	0	0	-	-
CCc1ccc(-n2c(=S)sc3c(=O)n(-c4ccccc4C)c(SCC(=O)O)nc32)cc1	0	41	0	0	0	0	44	13
CCOc1cc(/C=C2/NC(=O)N(Cc3ccccc3F)C2=O)ccc1O	0	0	0	0	0	0	-	-
CCc1ccc(/C=C/C(=O)C2C(=O)c3ccccc3C2=O)cc1	0	64.4	0	0	0	0	78.6	38.7
Cc1ccc(-n2c(SCC(=O)Nc3ccccc3-c3ccccc3)nnc2-c2ccccn2)cc1	-	0	-	-	-	-	-	-
Cc1ccc(S(=O)(=O)Nc2ccccc2C(=O)Nc2nc(-c3ccc(F)cc3)cs2)cc1	-	89	0	0	0	0	93	81
O=C1Nc2ccccc2Nc2ncccc21	-	0	0	0	0	0	-	-
SMILES	ALR H2O2 inh	rCAG binder	APOBEC3G inh	aDG glyco up	A3A deaminase	PHOSPHO1 block	rCAG binder conf	dCAG dye counter	others
CCOC(=O)C1=C(CC)Nc2ccccc2N/C1=N\S(=O)(=O)c1cc(Br)ccc1Br	-	63.1	0	0	0	0	59.0	21.2
COCCN(CCOC)Cc1c(O)ccc2c1O/C(=C\c1ccc(C)o1)C2=O	0	36.0	0	0	0	0	0	0
CCN(CC)S(=O)(=O)c1ccc(N2CCOCC2)c(NS(=O)(=O)c2ccc(Cl)s2)c1	-	43.9	-	0	-	-	39.1	10.1
Cc1ccc(CSc2ncnc3onc(C)c23)cc1	0	0	0	0	0	0	-	-
CCC(C(=O)O)N1C(=O)/C(=C/C(C)=C/c2ccccc2)SC1=S (configuration not stated)	0	60.7	0	0	0	0	76.5	31.4	dCAG dye DR=0
CCn1c2c(c(=N)c3c1CCC3)CCC2	0	0	0	0	0	0	-	-
Cc1ccc(S(=O)(=O)Nc2nc(-c3ccccc3)cs2)cc1	-	40	0	0	0	0	0	6.1
COc1ccc(-c2csc(NC(=O)c3ccccc3NS(=O)(=O)c3ccc(F)c(F)c3)n2)cc1	0	89	0	0	0	0	90	75
COc1ccc(Cl)cc1-c1nc(SCC(=O)N(C)C)n[nH]1	-	0	0	0	0	0	-	-
COc1ccc(/C=N/N2C(C)CCCC2C)cc1O (configuration not stated)	0	0	0	0	0	0	-	-
COc1cc(/C=C2\C(=N)N3N=C(S(C)(=O)=O)SC3=NC2=O)cc(OC)c1OCCOc1ccc(C)cc1	0	57	0	0	0	0	88	58
O=C(O)c1c2c(nc3ccc(S(=O)(=O)N4CCC(C(=O)NCc5ccccc5Cl)CC4)cc13)CCCC2	0	39	0	0	0	0	36	9.5
CCCc1cc(-c2ccc(O)c(OCC)c2)c(C#N)c(N)n1	0	0	0	0	0	0	-	-
O=C(O)c1ccc(CSc2nc3ccccc3c(=O)n2-c2ccccc2)cc1	-	0	0	0	0	0	-	-

Source: PubChem (several laboratories)
